D2 ag-1 – activates the human D2 dopamine receptor | P14416 | HEK293 T-REx D2 cells, calcium flux agonist mode | activation, % at 2 µM | 340,000 compounds, 0.53% hits;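 active = activation over 3 SD above normal in the single-dose calcium agonist read, cut at about 30% in these data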
Target sequence (P14416 whole entry, looked up): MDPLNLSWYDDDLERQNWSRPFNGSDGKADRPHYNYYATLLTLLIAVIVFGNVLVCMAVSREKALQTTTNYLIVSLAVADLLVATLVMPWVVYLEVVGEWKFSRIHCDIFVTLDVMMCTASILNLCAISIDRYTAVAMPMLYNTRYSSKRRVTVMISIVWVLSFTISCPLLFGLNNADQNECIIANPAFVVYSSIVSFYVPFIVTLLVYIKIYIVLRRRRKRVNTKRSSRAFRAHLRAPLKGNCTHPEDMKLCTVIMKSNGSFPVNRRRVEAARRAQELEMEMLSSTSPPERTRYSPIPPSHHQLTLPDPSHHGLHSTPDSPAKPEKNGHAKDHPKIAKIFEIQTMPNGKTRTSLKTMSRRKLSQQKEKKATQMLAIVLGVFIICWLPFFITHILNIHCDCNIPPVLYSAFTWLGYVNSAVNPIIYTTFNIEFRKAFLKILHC
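Tetracycline-induced HEK293 Trex cells with D2 receptor force-coupled to calcium signaling, plated overnight at 30 C and loaded with no-wash calcium dye. Calcium flux read kinetically for 180 s after compound addition; responses flag agonists.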
D2 PAM-1 – positive allosteric modulators of human D2 dopamine receptor; DiscoveRx D2 beta-arrestin cells, luminescence, 90 min; 100% = 57 uM dopamine signal; potentiation, % (no concentration beside the values); 360,000 compounds, 0.23% hits; in the data active = potentiation above about 50%
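PathHunter D2 cells, attached overnight at 37 deg C, received compound in DMSO plus dopamine at EC20 (50 nM final) for 90 min at 37 deg C. Beta-arrestin recruitment was read as luminescence after 1 h with detection reagent at ambient temperature.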
D2 ag-2 – agonists of human D2 dopamine receptor (beta-arrestin). 360,000 compounds, 0.084% hits. DiscoveRx PathHunter D2 beta-arrestin, luminescence, 90 min; 100% = 57 uM dopamine signal. activation, % (test concentration not listed). P14416. AID 624465; in the data active = activation above about 40%
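Agonist mode: compounds alone added to overnight-plated D2 PathHunter cells for 90 min at 37 C, with 57 uM final dopamine (EC100) defining full response. Beta-arrestin recruitment detected by chemiluminescent reagent, read after 1 h at ambient temperature.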
D2 antagonist – antagonizes the human D2 dopamine receptor | P14416 | 340,000 compounds, 2% hits | inhibition, % at 10 µM | HEK293 TREx D2 cells, calcium flux, dopamine EC80 | AID 485344; in the data active = inhibition above about 30%; inactive = below that, where a call was filed
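Tetracycline-induced HEK293 T-REx cells expressing D2 force-coupled to calcium signalling were dye-loaded, exposed to compound for 180 s, then challenged with an EC80 of dopamine; calcium flux was followed kinetically for a further 180 s.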
D2 PAM-2 – D2 dopamine receptor (human) potentiation. P14416. HEK293 T-REx D2, calcium flux, EC20 dopamine potentiation. potentiation, % at 10 µM. 340,000 compounds, 0.34% hits. AID 485347;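 active = potentiation over 3 SD above the plate norm, cut at about 30% in these data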
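Calcium flux readout, no-wash dye, 1 read/s. Inducible HEK293 Trex D2 line, overnight 30 C. Compound alone 180 s (agonist flags), then EC20 dopamine, another 180 s to score potentiation.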
Numbers stand for hits. In the library only some 2.4% were active in any assay of this set; here they are far more common.

`COc1ccc(S(=O)(=O)N2CCN(CC(=O)Nc3ccc(Cl)c(C(F)(F)F)c3)CC2)cc1` gave D2 ag-1 inactive and D2 PAM-2 inactive.
Screening CCOc1ccc(CNC(=O)CCCn2c(=O)c3cccn3c3cccnc32)cc1 returned D2 ag-1 inactive and D2 PAM-2 inactive.
For CCc1ccc(NC(=O)COC(=O)CCCC2=NS(=O)(=O)c3ccccc3N2)cc1 the results were D2 ag-1 inactive, D2 PAM-1 inactive, D2 ag-2 inactive, D2 antagonist inactive and D2 PAM-2 inactive.
For CCCCCn1c(S(=O)(=O)O)nc2ccccc21 the results were D2 ag-1 inactive, D2 PAM-1 inactive, D2 ag-2 inactive, D2 antagonist inactive and D2 PAM-2 inactive.
Screening CC(C)CC(=O)Nc1cccc(-c2csc(-c3ccccc3)n2)c1 returned D2 ag-1 inactive, D2 PAM-1 inactive, D2 ag-2 inactive, D2 antagonist inactive and D2 PAM-2 inactive.
`O=C(CSC1=Nc2ccccc2C2=NC(Cc3ccccc3)C(=O)N12)Nc1cccc(Cl)c1` (centres undefined) gave D2 ag-1 inactive and D2 PAM-2 inactive.
`COc1ccc(/C=C(\C#N)C(=O)OC2CCOC2=O)cc1` (centres undefined) gave D2 ag-1 inactive, D2 PAM-1 inactive, D2 ag-2 inactive, D2 antagonist 33 and D2 PAM-2 inactive.
`COc1cccc(CNS(=O)(=O)c2cc(Br)cc3c2N(C(C)=O)C(C)C3)c1` (centres undefined) gave D2 ag-1 inactive, D2 PAM-1 inactive, D2 ag-2 inactive, D2 antagonist 40 and D2 PAM-2 inactive.
For Cc1cc(N2CCC(N(C)C3CCCC3)CC2)nc2cc(O)ccc12 the results were D2 ag-1 inactive, D2 PAM-1 inactive, D2 ag-2 inactive, D2 antagonist 48 and D2 PAM-2 inactive.
CCc1cccc(C)c1NC(=O)c1ccc(CN2CCc3ccccc3C2)cc1 was read as D2 ag-1 inactive, D2 PAM-1 inactive, D2 ag-2 inactive, D2 antagonist 55.1 and D2 PAM-2 inactive.
For CC(C)C(=O)NC(C)C(c1cccs1)N1CCOCC1 (centres undefined) the results were D2 ag-1 inactive, D2 PAM-1 inactive, D2 ag-2 inactive, D2 antagonist inactive and D2 PAM-2 inactive.
Screening CC(=O)c1ccccc1OCCCCN1CCCCC1 returned D2 ag-1 inactive, D2 PAM-1 inactive, D2 ag-2 inactive, D2 antagonist 58 and D2 PAM-2 inactive.
For C=CCN(C)CC/C=C1\c2ccccc2CSc2ccccc21 the results were D2 ag-1 inactive, D2 PAM-1 inactive, D2 ag-2 inactive, D2 antagonist 68.5 and D2 PAM-2 inactive.
Screening COc1cccc(N2CCN(C3OC(=O)c4ccccc43)CC2)c1 (centres undefined) returned D2 ag-1 inactive, D2 PAM-1 inactive, D2 ag-2 inactive, D2 antagonist 30 and D2 PAM-2 inactive.
For COc1ccccc1CNC(=O)c1cc2cc(C)ccc2n1C the results were D2 ag-1 inactive and D2 PAM-2 inactive.
O=C(c1ccc(F)cc1)c1cn(Cc2ccccc2)c2cc3c(cc2c1=O)OCO3 was read as D2 ag-1 inactive and D2 PAM-2 inactive.
For CCCCn1c2ccccc2c2nnc(SCC(=O)NC3=NN=C(c4ccccc4)CS3)nc21 the results were D2 ag-1 inactive, D2 antagonist 69.6 and D2 PAM-2 inactive.
Screening Cc1ccc(S(=O)(=O)Cc2ccc(C(=O)NCCc3ccc(Cl)cc3)o2)cc1 returned D2 ag-1 inactive and D2 PAM-2 inactive.
For CCNC(=O)Nc1ccc(-n2nc(C)c(C(=O)OCC)c2C)nc1 the results were D2 ag-1 inactive, D2 PAM-1 inactive, D2 ag-2 inactive, D2 antagonist 45.0 and D2 PAM-2 inactive.
`Oc1cc2c(cc1CN1CCN(c3cccc(C(F)(F)F)c3)CC1)CCC2` gave D2 ag-1 inactive, D2 PAM-1 inactive, D2 ag-2 inactive, D2 antagonist 56 and D2 PAM-2 inactive.
`CC(C)CNc1ncnc2c1sc1nc(N3CCOCC3)c3c(c12)CC(C)(C)OC3` gave D2 ag-1 inactive, D2 PAM-1 inactive, D2 ag-2 inactive, D2 antagonist 32.9 and D2 PAM-2 inactive.
`CCOC(=O)c1cc2c(=O)n3ccccc3nc2n(CCOC)c1=NC(=O)C(C)(C)C` gave D2 ag-1 inactive, D2 PAM-1 inactive, D2 ag-2 inactive, D2 antagonist inactive and D2 PAM-2 inactive.
`CC1(C)O[C@H]2[C@@H](O1)[C@@H](C(=O)Nc1ccccc1C(F)(F)F)O[C@@H]1OC(C)(C)O[C@@H]12` gave D2 PAM-2 inactive.
